Assay [1] can be described thus: binders of probe aFSTL3 on microarray, primary screen, stem cell growth factor project, biochemical, small-molecule microarray, fluorescence 635/667 (AID 1064).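 Note: measures binding of the biotinylated anti-FSTL3 antibody to printed compounds.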 The conditions noted are these: higher = more signal.
Assay [2] can be described thus: binders from COS7 lysate, DM2A8 probe, primary screen, torsin A project, cell lysate, small-molecule microarray, fluorescence 635/667 (AID 1065). The conditions noted are these: higher = more signal, COS7 lysate expressing mutant human TOR1A.
The nature of assay [3]: binders of probe aFGF2 on microarray, primary screen, stem cell growth factor project, biochemical, small-molecule microarray, fluorescence 635/667 (AID 1067).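 Note: measures binding of biotinylated aFGF2 protein to printed compounds on slides; z-score merges feature fluorescence and signal-to-noise across triplicate slides.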 To be noted: higher = more signal.
Assay [4] in a line: binders of probe aFGF10 on microarray, primary screen, stem cell growth factor project, biochemical, small-molecule microarray, fluorescence 635/667 (AID 1071).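 Note: score merges 667 nm spot intensity and signal to noise from triplicate slides.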 The conditions noted are these: higher = more signal.
Assay [5] addresses Neurogenic locus notch homolog protein 2 (Homo sapiens) (UniProt Q04721). The assay is described as follows: Notch2 binders on small-molecule microarrays, primary screen, biochemical, small-molecule microarray, 635 nm fluorescence, stem cell growth factors (AID 1073). The conditions noted are these: Notch2 binding, higher = more signal.
Assay [6] concerns the target Pro-neuregulin-1, membrane-bound isoform (Homo sapiens) (UniProt Q02297). The assay can be described thus: NRG1 binders on small-molecule microarrays, primary screen, psychiatric disease protein project, biochemical, small-molecule microarray, fluorescence 635/667 (AID 1075).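 Note: score combines 667 nm spot fluorescence with signal to noise.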 To be noted: NRG1 binding, 635 nm fluorescence, higher = more signal.
In assay [7] the test system is Neuregulin-1 EGF-like domain. The assay is described as follows: binders of neuregulin-1 EGF-like domain, primary screen, biochemical, small-molecule microarray, 635 nm fluorescence (AID 1081).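 Note: binding of the protein to compounds printed on small-molecule microarray slides.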 The conditions noted are these: small-molecule microarray binding, higher = more signal.
A short description of assay [8]: FRG1 promoter luciferase signal modulators, primary screen, FRG1 inhibition for FSHD, cell-based, C2C12 myotubes, firefly/Renilla luciferase, luminescence (AID 1084). To be noted: higher = more signal, called active from +8 up or from −8 down.
Assay [9] is described as follows: binders of probe aFST on microarray, primary screen, stem cell growth factor project, biochemical, small-molecule microarray, fluorescence 635/667 (AID 1086).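 Note: score merges 667 nm fluorescence with signal-to-noise of each printed compound spot.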 To be noted: higher = more signal.
Assay [10] can be described thus: binders of probe aHhip on microarray, primary screen, stem cell growth factor project, biochemical, small-molecule microarray, fluorescence 635/667 (AID 1087).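 Note: score merges spot fluorescence at 667nm with spot signal to noise ratio.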 To be noted: higher = more signal.

Active and inactive are the calls of the source.

Sequence of Pro-neuregulin-1, membrane-bound isoform (Homo sapiens) (Q02297 whole entry, looked up, the tested form may be a part, canonical isoform): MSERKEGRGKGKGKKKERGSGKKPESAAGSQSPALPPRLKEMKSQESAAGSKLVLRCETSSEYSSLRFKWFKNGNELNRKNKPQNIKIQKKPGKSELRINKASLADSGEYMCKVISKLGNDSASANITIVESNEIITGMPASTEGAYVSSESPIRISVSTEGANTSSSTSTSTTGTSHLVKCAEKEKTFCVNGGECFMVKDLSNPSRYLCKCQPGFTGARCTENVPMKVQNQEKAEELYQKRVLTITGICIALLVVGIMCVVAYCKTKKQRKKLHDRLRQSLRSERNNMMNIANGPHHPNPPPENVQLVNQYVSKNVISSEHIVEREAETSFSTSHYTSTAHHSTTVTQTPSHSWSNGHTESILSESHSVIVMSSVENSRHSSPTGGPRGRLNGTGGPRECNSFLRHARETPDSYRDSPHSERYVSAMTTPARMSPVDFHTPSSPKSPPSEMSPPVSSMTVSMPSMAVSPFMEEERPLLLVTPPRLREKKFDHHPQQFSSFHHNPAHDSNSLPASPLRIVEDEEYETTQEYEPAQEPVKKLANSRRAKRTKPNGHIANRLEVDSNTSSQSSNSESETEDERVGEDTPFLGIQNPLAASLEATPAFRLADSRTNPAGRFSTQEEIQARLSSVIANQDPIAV
Sequence of Neurogenic locus notch homolog protein 2 (Homo sapiens) (Q04721 whole entry, looked up, canonical isoform): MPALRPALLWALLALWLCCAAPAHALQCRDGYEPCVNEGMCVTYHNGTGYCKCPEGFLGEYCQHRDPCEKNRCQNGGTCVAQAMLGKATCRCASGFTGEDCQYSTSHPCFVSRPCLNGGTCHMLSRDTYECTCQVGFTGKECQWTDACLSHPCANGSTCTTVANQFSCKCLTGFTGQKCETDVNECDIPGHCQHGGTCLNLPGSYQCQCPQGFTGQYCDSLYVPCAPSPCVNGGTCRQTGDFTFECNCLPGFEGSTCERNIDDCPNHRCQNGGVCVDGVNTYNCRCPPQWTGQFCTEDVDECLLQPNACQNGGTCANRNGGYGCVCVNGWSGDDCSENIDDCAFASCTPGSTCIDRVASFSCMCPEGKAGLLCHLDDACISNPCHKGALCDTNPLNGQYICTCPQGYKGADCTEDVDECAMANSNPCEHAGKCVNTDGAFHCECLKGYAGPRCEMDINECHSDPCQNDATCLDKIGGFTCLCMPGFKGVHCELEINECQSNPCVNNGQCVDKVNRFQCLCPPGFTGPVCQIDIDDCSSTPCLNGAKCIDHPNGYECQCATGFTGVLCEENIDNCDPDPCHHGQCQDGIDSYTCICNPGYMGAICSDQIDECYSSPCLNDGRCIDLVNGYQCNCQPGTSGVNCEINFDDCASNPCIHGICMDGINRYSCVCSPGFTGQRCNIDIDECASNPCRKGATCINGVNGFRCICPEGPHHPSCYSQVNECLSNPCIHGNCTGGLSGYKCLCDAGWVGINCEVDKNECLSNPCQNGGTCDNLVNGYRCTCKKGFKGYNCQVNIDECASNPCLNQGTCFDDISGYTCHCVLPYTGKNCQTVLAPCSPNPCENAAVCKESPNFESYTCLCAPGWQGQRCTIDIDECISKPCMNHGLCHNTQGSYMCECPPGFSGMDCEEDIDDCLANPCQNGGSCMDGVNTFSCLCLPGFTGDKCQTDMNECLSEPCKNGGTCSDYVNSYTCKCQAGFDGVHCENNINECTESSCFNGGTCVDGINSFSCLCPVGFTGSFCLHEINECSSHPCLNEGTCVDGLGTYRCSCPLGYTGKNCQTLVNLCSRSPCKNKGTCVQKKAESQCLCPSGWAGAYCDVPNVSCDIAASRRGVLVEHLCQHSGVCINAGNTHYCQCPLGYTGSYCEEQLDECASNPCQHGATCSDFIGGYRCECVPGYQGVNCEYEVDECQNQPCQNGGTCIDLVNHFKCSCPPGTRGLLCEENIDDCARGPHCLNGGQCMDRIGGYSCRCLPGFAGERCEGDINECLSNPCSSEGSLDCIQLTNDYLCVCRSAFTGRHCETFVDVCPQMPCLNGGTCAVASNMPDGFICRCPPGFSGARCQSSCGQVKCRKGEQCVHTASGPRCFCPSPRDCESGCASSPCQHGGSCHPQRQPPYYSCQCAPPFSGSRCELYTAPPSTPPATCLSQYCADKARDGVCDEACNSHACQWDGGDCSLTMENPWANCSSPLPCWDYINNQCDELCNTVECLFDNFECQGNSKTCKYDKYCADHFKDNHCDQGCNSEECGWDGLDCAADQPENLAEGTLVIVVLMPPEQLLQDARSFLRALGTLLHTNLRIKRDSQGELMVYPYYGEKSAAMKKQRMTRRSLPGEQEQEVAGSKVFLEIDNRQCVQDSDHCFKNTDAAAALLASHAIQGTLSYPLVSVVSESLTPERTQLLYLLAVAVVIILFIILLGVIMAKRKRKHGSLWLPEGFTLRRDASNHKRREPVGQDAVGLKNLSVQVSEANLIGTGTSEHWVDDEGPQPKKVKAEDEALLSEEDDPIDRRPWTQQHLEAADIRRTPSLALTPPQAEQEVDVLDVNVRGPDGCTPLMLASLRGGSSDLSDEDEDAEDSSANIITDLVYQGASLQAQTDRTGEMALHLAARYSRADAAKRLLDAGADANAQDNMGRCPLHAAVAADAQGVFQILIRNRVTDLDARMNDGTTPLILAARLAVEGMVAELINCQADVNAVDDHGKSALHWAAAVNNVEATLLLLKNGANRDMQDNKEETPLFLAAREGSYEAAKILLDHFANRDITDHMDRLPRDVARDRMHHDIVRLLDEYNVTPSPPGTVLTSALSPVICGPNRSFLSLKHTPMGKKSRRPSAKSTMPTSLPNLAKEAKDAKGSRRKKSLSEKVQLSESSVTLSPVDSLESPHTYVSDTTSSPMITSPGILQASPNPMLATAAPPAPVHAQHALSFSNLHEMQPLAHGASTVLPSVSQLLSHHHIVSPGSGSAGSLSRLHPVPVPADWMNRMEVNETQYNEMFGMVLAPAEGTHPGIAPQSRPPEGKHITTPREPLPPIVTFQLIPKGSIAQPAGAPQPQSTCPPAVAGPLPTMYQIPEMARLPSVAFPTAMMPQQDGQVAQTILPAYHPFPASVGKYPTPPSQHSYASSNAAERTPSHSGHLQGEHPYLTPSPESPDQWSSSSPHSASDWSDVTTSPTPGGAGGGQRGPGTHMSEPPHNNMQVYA

As to `N#Cc1ccc(NN2C(C(O)c3c(F)cccc3Cl)C=CC3C(=O)N(c4ccccc4)C(=O)C32)cc1` (stereo not given), the composite z-score in assay [1] amounted to 0.394; in assay [2], 0.187; in assay [3], 0.199; in [4], 0.63; in assay [5] it was 1.69; in [6] it was 1.97. Further, the composite z-score in assay [7] was 0.456; in assay [9], 1.18; in assay [10], 0.0053. For the same molecule, the z-score in assay [8] was -1.14 (inactive).

For `CCOC(=O)C[C@H]1[C@H](OC(=O)Cc2ccc3c(c2)OCO3)[C@@H](NC(=O)c2ccc3ccccc3c2)c2cc(OCCCO)ccc2N1C(=O)c1ccccc1`, the composite z-score in assay [1] was -0.397; in assay [2], 0.0993; in [3] it was -0.14; in [4], 0.284; in [5] it was 0.642; in assay [6], 0.376. Moreover, the figures for the composite z-score in assay [7], in assay [9] and in assay [10] were 1.13, 0.254 and 0.0373, respectively. For the same molecule, in assay [8], the z-score is 0.12 (inactive).

In the case of `C=CCNC(=O)[C@@H]1[C@H]2C(=O)O[C@H](c3ccccc3)[C@H](c3ccccc3)N2[C@H](c2ccccc2OCCO)[C@@]12C(=O)N(C(=O)OCCOC)c1ccc(C#CCNC(N)=O)cc12`, the composite z-score in [1] was -0.14; in assay [2] it was 0.428; in assay [3], -0.0864; in assay [4], 0.354; in [5], 0.524; in [6] it was 1.27. In addition, the results for the composite z-score in [7], in [9] and in [10] were 0.958, -0.0306 and 0.251, respectively. Also, the z-score in assay [8] is -0.623 (inactive).

Regarding `COC(=O)[C@@]1(Cc2ccc(F)cc2)[C@@H]2[C@@H](CC(=O)[C@H]2CC(=O)C(=O)N(C)C)CN1C(=O)c1ccccc1`, the composite z-score in [1] was 0.367; in assay [2], -0.178; in assay [3] it was 0.287; in assay [4] it was 0.855; in assay [5], 1.76; in [6] it was 1.3. The composite z-score in assay [7] was 1.18; in assay [9], 2.33; in assay [10], 0.33. In assay [8], the z-score is -0.439 (inactive).

With `CC(C)(C)OC(=O)CC[C@@]1(C(=O)NCCN2CCOCC2)N=C(c2ccc(OCCCO)cc2)O[C@@H]1c1ccccc1N=[N+]=[N-]`, the composite z-score came out at 0.793 in assay [1]; 0.122 in assay [2]; 0.0789 in assay [3]; 1.01 in assay [4]; 1.49 in assay [5]; 1.56 in [6]. Also, the composite z-score stood at 1.32 in assay [7], 1.67 in assay [9] and 0.232 in assay [10]. In [8], the z-score is 4.07 (inactive).

As for `COCCOC(=O)N1C(=O)[C@@]2(c3cc(C#Cc4ccc(OC)cc4)ccc31)[C@H](c1ccccc1OCCO)N1[C@H](c3ccccc3)[C@H](c3ccccc3)OC(=O)[C@H]1[C@@H]2C(=O)N1CCN(c2ncccn2)CC1`, the composite z-score is -0.173 in assay [1]; 0.489 in assay [2]; -0.0336 in assay [3]; 0.619 in [4]; 0.568 in assay [5]; 0.4 in [6]. The results for the composite z-score in assay [7], in assay [9] and in [10] were 1.23, 0.172 and -0.0618, respectively. Further, the z-score in assay [8] is -1.23 (inactive).

In the case of `C[N+](C)(C)CCCCNC(=O)[C@H]1C[C@H]2C(=O)N[C@@H](Cc3ccccc3)C(=O)N2[C@H]1c1ccc(O)cc1`, the composite z-score in assay [1] was 0.288; in assay [2] it was 0.504; in assay [3], -0.074; in assay [4] it was 0.0806; in [5] it was -0.601; in assay [6], -0.158. Also, the composite z-score was 1.22 in assay [7], -0.0662 in assay [9] and -0.0645 in assay [10]. Besides, in assay [8], the z-score was 0.605 (inactive).

For the molecule `CN(C)CCCNC(=O)[C@@]1(c2ccc([N+](=O)[O-])cc2)CC(=O)N(C2CCCCC2)[C@@H]1c1ccc(CO)cc1I`, the composite z-score in [1] was 0.284; in [2], 1.05; in [3], -0.087; in [4], -0.0752; in [5] it was -0.0551; in [6] it was 0.314. For the same molecule, the composite z-score is 1.34 in assay [7], -0.364 in assay [9] and -0.266 in [10]. In addition, in assay [8], the z-score is -0.635 (inactive).

Take `COc1cc2c(cc1O)C(C1CC1)N(Cc1cc3c(cc1Br)OCO3)CC2` (stereo not given): the composite z-score in [1] is 0.423; in assay [2], 0.97; in assay [3], -0.119; in assay [4], -0.974; in assay [5] it was -0.695; in assay [6], 0.502. The values for the composite z-score in [7], in assay [9] and in assay [10] were 1.02, -0.734 and -0.394, respectively. In assay [8], the z-score was 1.21 (inactive).

`COc1ccc(COC2OC[C@]3(C)[C@H]4C5=C(CN3C(=O)OC(C)(C)C)[C@H](C)C(CO)C(CO)C5CC[C@@H]24)cc1` (stereo not given in full): the composite z-score is 0.262 in [1]; 1.27 in assay [2]; -0.0832 in assay [3]; 0.424 in assay [4]; 1.65 in assay [5]; 1.02 in [6]. Further, the composite z-score in assay [7] was 0.982; in assay [9] it was 1.98; in assay [10], -0.069. Also, the z-score in assay [8] was 2.67 (inactive).

In the case of `CC(C)N1C(=O)c2ccccc2[C@](C)(C(=O)NCc2ccccc2)[C@@H]1c1ccc(CO)cc1`, the composite z-score in assay [1] is 0.197; in assay [2], 0.0699; in assay [3], -0.157; in assay [4], -0.158; in assay [5], -0.463; in assay [6] it was -1.06. Further, the composite z-score in assay [7] was 0.744; in [9], -0.27; in assay [10], -0.0994. Besides, the z-score in assay [8] was -1.03 (inactive).

As to `COCC(=C=CC[C@H](O)c1ccccc1OCCO)C[C@H](O)c1cc(Cl)cc(Cl)c1O`, the composite z-score in [1] is -0.417; in assay [2], 0.555; in assay [3] it was -0.129; in [4] it was 0.999; in [5], 0.421; in assay [6], 1.43. In addition, the composite z-score in assay [7] is 1.14; in [9] it was 0.372; in assay [10], -0.0994. The z-score in [8] was -3.97 (inactive).

As to `CCOC(=O)C[C@H]1[C@H](OC(=O)c2ccc(C(=O)c3ccccc3)cc2)[C@@H](NC(=O)c2ccc(-c3ccccc3)cc2)c2cc(OCCCO)ccc2N1C(=O)c1ccccc1`, the composite z-score in [1] was -0.57; in assay [2], -0.264; in assay [3], -0.212; in assay [4], 0.577; in assay [5], 0.639; in [6], 0.771. In addition, the composite z-score is 0.744 in assay [7], 0.319 in [9] and -0.164 in assay [10]. Further, the z-score in assay [8] was 0.805 (inactive).

For `O=C1C2C=CC(C(O)c3ccc(F)cc3)N(Nc3ccccc3F)C2C(=O)N1c1ccccc1` (stereo not given), the composite z-score in assay [1] was 0.185; in assay [2] it was -0.333; in assay [3], 0.124; in assay [4], 0.439; in assay [5] it was 1.16; in assay [6], 1.99. Also, the composite z-score in assay [7] turned out to be 1.23; in assay [9], 0.886; in assay [10], 0.21. In addition, the z-score in assay [8] was -1.43 (inactive).

The values are drawn from PubChem BioAssay.
